Inconclusive results are not listed. The source made the active and inactive calls. Unless noted, calls come from the whole dose curve.
Legend:
[1] = qHTS for Inhibitors of the Functional Ribonucleoprotein Complex (vRNP) of Lassa (LASV) Arenavirus: LASV Primary Screen - GLuc reporter signal (AID 1347082; calls by dose curve; tested in HEK293 reporter line; note: nearly all actives have a fitted effect of over 60% in size)
[2] = qHTS for Inhibitors of the Functional Ribonucleoprotein Complex (vRNP) of Lassa (LASV) Arenavirus: Viability assay - alamar blue signal for LASV Primary Screen (AID 1347083; calls by dose curve; tested in HEK293 reporter line; note: nearly all actives have a fitted effect of over 80% in size)
[3] = target: Nucleoprotein (Lymphocytic choriomeningitis virus (strain Armstrong)) (UniProt P09992); assay: qHTS for Inhibitors of the Functional Ribonucleoprotein Complex (vRNP) of Lymphocytic Choriomeningitis Arenaviruses (LCMV): LCMV Primary Screen - GLuc reporter signal (AID 1347086); note: nearly all actives have a fitted effect of over 70% in size
[4] = qHTS for Inhibitors of the Functional Ribonucleoprotein Complex (vRNP) of Lymphocytic Choriomeningitis Arenaviruses (LCMV): Viability assay - alamar blue signal for LCMV Primary Screen (AID 1347085; calls by dose curve; tested in HEK293 reporter line; note: nearly all actives have a fitted effect of over 80% in size)

Measured: Potency
Potency is the fitted concentration of half-maximal effect.

Chain of Nucleoprotein (Lymphocytic choriomeningitis virus (strain Armstrong)) (P09992 whole entry, looked up): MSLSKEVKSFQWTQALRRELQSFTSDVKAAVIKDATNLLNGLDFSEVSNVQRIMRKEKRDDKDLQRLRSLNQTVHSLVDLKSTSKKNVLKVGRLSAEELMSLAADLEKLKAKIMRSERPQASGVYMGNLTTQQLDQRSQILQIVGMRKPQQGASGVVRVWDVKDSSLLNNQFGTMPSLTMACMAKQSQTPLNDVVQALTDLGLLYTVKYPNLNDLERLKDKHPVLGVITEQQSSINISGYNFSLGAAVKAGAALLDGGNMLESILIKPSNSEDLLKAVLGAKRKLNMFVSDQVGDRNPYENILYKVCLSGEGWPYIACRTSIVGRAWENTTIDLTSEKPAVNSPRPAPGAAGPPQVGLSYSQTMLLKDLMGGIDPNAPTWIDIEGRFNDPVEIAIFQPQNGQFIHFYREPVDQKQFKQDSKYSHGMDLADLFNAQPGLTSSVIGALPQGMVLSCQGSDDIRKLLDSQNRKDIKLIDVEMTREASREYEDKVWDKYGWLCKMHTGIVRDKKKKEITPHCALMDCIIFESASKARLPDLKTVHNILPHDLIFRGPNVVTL

CN(C)c1ccc(Nc2nc(N)n(C(=O)c3c(F)cccc3F)n2)cc1
active: [2] 21.7 µM
inactive: [1] | [3]

COc1c(C)cnc(Cn2cnc3c(Cl)nc(N)nc32)c1C
active: [1] 1.37 µM | [2] 0.611 µM | [4] 0.685 µM | [3] 0.344 µM

N#CCNC(=O)c1ccc(-c2ccnc(Nc3ccc(N4CCOCC4)cc3)n2)cc1
active: [2] 21.7 µM
inactive: [1] | [3]

NC(=O)c1ccc(I)c([N+](=O)[O-])c1
inactive: all assays above

Nc1cccc(S(=O)(=O)N2CCCN(S(=O)(=O)c3ccc4c(c3)OCCO4)CC2)c1
inactive: all assays above

COc1cc(Nc2ncc(F)c(Nc3ccc4c(n3)NC(=O)C(C)(C)O4)n2)cc(OC)c1OC
inactive: [1] | [2] | [3]

COC(=O)[C@]12CCC(C)(C)C[C@@H]1[C@@H]1C(=O)C=C3[C@@]4(C)C=C(C#N)C(=O)C(C)(C)[C@@H]4CC[C@@]3(C)[C@]1(C)CC2
active: [1] 4.85 µM | [2] 3.43 µM | [3] 2.17 µM

O=C(NC1CCNCC1)c1[nH]ncc1NC(=O)c1c(Cl)cccc1Cl
active: [1] 3.43 µM | [2] 0.769 µM | [4] 0.968 µM | [3] 1.93 µM

C#CC(C)(CC)OC(=O)c1ccccc1C(=O)O (stereo unspecified)
inactive: all assays above

Nc1cc(C(F)(F)F)c(-c2cc(N3CCOCC3)nc(N3CCOCC3)n2)cn1
active: [1] 1.93 µM | [2] 1.22 µM | [3] 0.685 µM

Nc1ccc(-c2ccc3ncc4ccc(=O)n(-c5cccc(C(F)(F)F)c5)c4c3c2)cn1
active: [1] 0.0024 µM | [2] 0.0027 µM | [4] 0.0054 µM | [3] 0.0054 µM

CCC(=C(c1ccccc1)c1ccc(OCCN(C)C)cc1)c1ccccc1
inactive: all assays above

CC(C)(C)c1nnc(NS(=O)(=O)c2ccccc2)s1
inactive: all assays above

Cc1ccccc1N=Nc1ccc(N=Nc2c(O)ccc3ccccc23)c(C)c1
inactive: all assays above

O=C(C=Cc1c(C(=O)O)[nH]c2cc(Cl)cc(Cl)c12)Nc1ccccc1
inactive: all assays above

CC(C)C[C@H](NC(=O)CNC(=O)c1cc(Cl)ccc1Cl)B(O)O
active: [1] 7.69 µM | [2] 1.53 µM | [3] 3.06 µM

C=CC(=O)Nc1cccc(Oc2nc(Nc3ccc(N4CCN(C)CC4)cc3OC)ncc2Cl)c1
active: [2] 0.0385 µM | [4] 0.0485 µM
inactive: [1] | [3]

Clc1ccc2ncc(-c3cccc(NC4CNC4)n3)n2c1
active: [2] 21.7 µM
inactive: [1] | [3]

CN(C)c1ccc(N=NS(=O)(=O)O)cc1
inactive: all assays above

O=C1CCCC2=C1C(c1[nH]ncc1Cl)N=C(Nc1nc3ccccc3o1)N2 (stereo unspecified)
inactive: all assays above

C=C1C(=CC=C2CCC[C@]3(C)[C@@H]([C@H](C)C=C[C@H](C)C(C)C)CC[C@@H]23)C[C@@H](O)C[C@@H]1O
active: [2] 13.7 µM | [4] 13.7 µM
inactive: [1] | [3]

Cn1c(Nc2ccc(C(F)(F)F)cc2)nc2cc(Oc3ccnc(-c4ncc(C(F)(F)F)[nH]4)c3)ccc21
inactive: [3]
active: [1] 21.7 µM | [2] 2.43 µM | [4] 8.63 µM

CC1=NN(c2ccccc2)C(=O)C1
inactive: all assays above

Cc1c(C)c2c(c(C)c1OC(=O)c1cccnc1)CC[C@@](C)(CCC[C@H](C)CCC[C@H](C)CCCC(C)C)O2
inactive: all assays above

Cc1cc(Nc2nc(N[C@@H](C)c3ncc(F)cn3)ncc2Cl)n[nH]1
inactive: all assays above

CN1[C@@H]2CC[C@H]1CC(OC(=O)C(O)c1ccccc1)C2 (stereo partly specified)
inactive: all assays above

C1=CC2C3C=CC(C3)C2C1 (stereo unspecified)
inactive: all assays above

Reference: PubChem BioAssay (NCATS)
